Laboratory results from PubChem BioAssay AID686970 (National Center for Advancing Translational Sciences (NCATS), 2013).
Among all 360,000 compounds or so, about 6,000 (1.7%) were called active. Where a call stands in place of a potency, no number is given. About 8% were inconclusive and are not listed. The sample holds actives, similar compounds and a random draw of the others, so the mix is not that of the screen. Values without a mark were called inactive. Calls follow the shape of the dose curve; as a rule, active = well fitted cell-killing curve with a large enough effect; inconclusive = small, poorly fitted or top-dose-only effect, or effect the other way; inactive = flat fitted curve, though single readings scatter.

Assay: qHTS for induction of synthetic lethality in tumor cells producing 2HG: qHTS for the HT-1080-NT fibrosarcoma cell line;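 also: NT is the 2HG producing partner of a matched IDH1 knockdown line; nearly all actives have a fitted effect of over 55% in size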
Conditions: HT-1080-NT fibrosarcoma viability, CellTiter-Glo ATP luminescence, 48 h; series mostly up to 46.1 µM
Method in brief: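 Compounds were tested in concentration-response format on HT-1080-NT cells for 48 hours at 37 degrees C. Cell viability came from CellTiter-Glo luminescence; curves were classified by r2, response magnitude and activity.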
Potency is read from the fitted curve at half-maximal effect.

Structure (SMILES) | Potency | activity, negative = less viability
COc1ccc(NC(=O)CN(C)C(=O)c2ccc(COc3ccccc3)o2)cc1 | inactive | –
Oc1c(C(c2ccccn2)N2CCOCC2)ccc2cccnc12 (stereo not drawn) | 0.355 µM (active) | –
Clc1cccc(Cl)c1OCCOCCNCc1ccccc1 | inactive | –
CC(=O)c1cc(CN2CCC(C(=O)Nc3cccc(-c4cscn4)c3)CC2)cs1 | inactive | –
COc1ccc(CNc2nccs2)cc1 | inactive | –
O=C(CNC(=O)N1CC(=O)Nc2ccccc21)Nc1ccc(Br)cc1F | inactive | –
CC1(C(=O)NS(=O)(=O)c2ccc(Cl)cc2)CCN1C(=O)CC1CCCC1 (stereo not drawn) | inactive | –
CSc1nnc(NC(=O)c2nc(S(=O)(=O)Cc3ccc(C)cc3)ncc2Cl)s1 | 7.31 µM (active) | –
COC(=O)c1ccc2nc(-c3cccc(Br)c3)c(Cc3ccc(OC)cc3C)n2c1 | inactive | –
CC(=O)Nc1ccc(NC(=O)COC(=O)c2ccccc2C(=O)c2ccccc2)cc1 | inactive | –
Cc1ccc(NC(=O)Cn2sc3ccccc3c2=O)cc1 | inactive | –
Cc1cccc(NC(=O)CSc2nc3[nH]ncc3c(=O)[nH]2)c1 | inactive | –
C#CCNC(=O)C[C@@H]1C[C@@]2(C(=O)OCC)CCCC=C2N(Cc2ccco2)C1=O | inactive | –
CCCCN1CC(N2CCN(Cc3cccc(C)c3)CC2)CS1(=O)=O (stereo not drawn) | inactive | –
Cc1ccccc1NC(=O)CSc1nc2ccc(Nc3nc(N4CCOCC4)nc(N4CCOCC4)n3)cc2s1 | inactive | –
CC1(C)CC(=O)C=C(c2ccc(COC(=O)c3cc(F)cc(F)c3)cc2)C1=O | inactive | –
CNc1cc(-c2c(OC)cccc2OC)ncn1 | inactive | –
CCOc1ccc2[nH]c(=S)sc2c1 | inactive | –
Cc1cccc(-n2ncc3c(=O)[nH]c(SCC(=O)Nc4cc(C)on4)nc32)c1 | inactive | –
O=C(O)C1CC(=O)N(Cc2cccnc2)C1 (stereo not drawn) | inactive | –
Cc1nc(N=C(N)N)nc2c(C)cccc12 | 10.3 µM (active) | –
CCOC(=O)c1c(C)[nH]c2c1-c1ccccc1C(=O)C2=O | 2.91 µM (active) | –
CCCNC(=O)C1(C)CCN1C(=O)C1(c2ccccc2)CC1 (stereo not drawn) | inactive | –
Cn1nccc1NC(=O)Nc1ccc(OC(F)(F)F)cc1 | inactive | –
CC1(C)C2CCC1(C)C(OC(=O)c1ccc(O)cc1)C2 (stereo not drawn) | inactive | –

Structure (SMILES) | Potency | activity, negative = less viability
O=C(Nc1cccc(Cc2ccccc2)c1)Nc1ccc2nc([C@@H]3O[C@H](CO)[C@@H](O)[C@H](O)[C@H]3O)[nH]c2c1 | inactive | –
CS(=O)(=O)N(CC(O)Cn1c2ccccc2c2ccccc21)c1cccc2ccccc12 (stereo not drawn) | 18.4 µM (active) | –
O=C1c2cccc3c([N+](=O)[O-])ccc(c23)C(=O)N1CC1CCCO1 (stereo not drawn) | 23.1 µM (active) | –
Fc1ccc2[nH]c3c(N4CCN(Cc5ccc6c(c5)OCO6)CC4)ncnc3c2c1 | 23.1 µM (active) | –
CCCCNC(=O)OC1CC2CC1[C@H]1CCCCN1C2=O (stereo partly drawn) | inactive | –
O=S1(=O)CC(N2CCC(Cc3ccccc3)CC2)CN1Cc1ccccc1 (stereo not drawn) | inactive | –
O=C(NC(=O)c1ccccc1)Nc1ccccc1O | inactive | –
COc1cccc(-n2cc(C(=O)O)c3ccccc3c2=O)c1 | 14.1 µM (active) | –
Cc1ccc(Oc2ccc3c(c2)C(=O)N(c2cccc4cccnc24)C3=O)cc1 | inactive | –
CN(Cc1ccccc1)C(=O)CCC1CCN(C(=O)c2ccco2)CC1 | inactive | –
COC(=O)c1ccc2nc(C3CCCCC3)c(Cc3cccc(F)c3)n2c1 | inactive | –
COc1ccc(C2=NOC(C(=O)NCc3ccco3)C2)cc1OC (stereo not drawn) | 6.31 µM (active) | –
c1ccc(Cn2nnc3c(N4CCCCC4)ncnc32)cc1 | inactive | –
CC(C)c1ccccc1OCC(O)CN(CC(O)COc1cccc2ccccc12)C(C)C (stereo not drawn) | 18.4 µM (active) | –
CCOC(=O)C1=CC[C@@H](c2ccccc2)N(S(=O)(=O)c2ccc(C)cc2)[C@H]1c1ccc(CC)cc1 | inactive | –
COc1ccc(C(C(=O)NC2CCCCC2)N(C(=O)c2snc(C(N)=O)c2N)c2ccccc2OC)cc1 (stereo not drawn) | inactive | –
CC(=O)C1C(c2cccc(Oc3ccccc3)c2)NC(=O)NC1(O)C(F)(F)F (stereo not drawn) | inactive | –
Cc1cc(C)c2c(=O)n3c(nc2c1)C(CC(C)C)NC(=O)c1cc2ccccc2cc1-3 (stereo not drawn) | inactive | –
Cc1ccc(C(=O)N/C(=C/c2ccc(-c3cccc([N+](=O)[O-])c3)o2)C(=O)NCCCN(C)C)cc1 | 14.6 µM (active) | –
CCOC(=O)N(C)c1c(CC)nc2c(OCc3ccccc3C(=O)OC)cccn12 | inactive | –
CC1(C)OC(=O)C2=C(C[C@@H](C3CC3)O[C@H]2c2ccc(Cl)cc2)O1 | inactive | –
COc1ccc(C2Nc3ccc(NC(=O)COC(C)=O)cc3C(=O)N2Cc2ccccc2)cc1COc1ccc(NC(C)=O)cc1 (stereo not drawn) | inactive | –
Oc1ccccc1N1CCN(C(=S)NCc2ccccc2)CC1 | inactive | –
CC(C)C1CC2=C(C(=O)OC(C)(C)O2)C(c2ccc(F)cc2)O1 (stereo not drawn) | inactive | –
CC(C)(O)C#Cc1ccc(CN2CCC(CO)(CCc3ccccc3)CC2)cc1 | inactive | –

Structure (SMILES) | Potency | activity, negative = less viability
O=C(Nc1ccc(Cl)cc1)Nc1nnc(/C=C/c2ccccc2)s1 | inactive | –
Fc1cccc(Cc2c(-c3cccc(Cl)c3)nc3ccc(Br)cn23)c1 | inactive | –
CC(O)(c1cccc(F)c1)c1nc(-c2ccc3c(c2)OCO3)cs1 (stereo not drawn) | inactive | –
Cc1ccccc1N(C(=O)CNC(=O)c1cccs1)C(C(=O)NC1CCCC1)c1ccncc1 (stereo not drawn) | inactive | –
O=C(O)c1ccc(NC(=O)c2ccc(COc3ccc(Cl)cc3)o2)cc1 | inactive | –
O=S(=O)([N-]c1nc2ccccc2nc1-[n+]1ccc(Cc2ccccc2)cc1)c1ccc(Br)s1 | 14.6 µM (active) | –
COc1ccc2c(c1OC)C(=O)OC2Nc1nc(-c2ccccc2)cs1 (stereo not drawn) | 18.4 µM (active) | –
CC1(C(=O)NS(=O)(=O)C2CC2)CCCN(C(=O)CSc2ccccc2)C1 (stereo not drawn) | inactive | –
COc1cccc(CN(C)CC(=O)Nc2ccccc2C(=O)Nc2ccccc2)c1 | inactive | –
Cc1ccc(OCC(=O)OC(C)CN(C)Cc2ccccc2)cc1 (stereo not drawn) | inactive | –
CO[C@@H]1CN(C)C(=O)c2cc(NC(=O)Nc3cc(F)ccc3F)ccc2OC[C@H](C)N(C(=O)c2ccccn2)C[C@@H]1C | inactive | –
CC(Sc1ccc(S(=O)(=O)N2CCN(C)CC2)cn1)C(=O)NC1CCCC(C)C1C (stereo not drawn) | inactive | –
Cc1ccc(NC(=S)NCCc2ccc(Cl)cc2)c(C)c1 | inactive | –
COc1ccc(C2CC(c3ccc([N+](=O)[O-])cc3)=NN2C(C)=O)cc1 (stereo not drawn) | inactive | –
Cc1nn(C)c(C)c1NS(=O)(=O)c1ccc(OC(F)(F)F)cc1 | inactive | –
CCc1nc2c(OCc3ccccc3)cccn2c1N(C)C(=O)c1ccco1 | inactive | –
CC1(C(=O)Nc2cccc3c2CCCC3)CCN1C(=O)C1(c2ccccc2)CC1 (stereo not drawn) | inactive | –
Cc1ccc(-c2cc(=O)c3ccc(F)cc3[nH]2)cc1 | inactive | –
CCCOc1ccc(C2NC(=O)NC(c3ccccc3)=C2C(C)=O)cc1OCC (stereo not drawn) | – | 6.35% [at 9.24 µM]
CN(C)CCCN(C(=O)c1ccc(S(=O)(=O)N2CCCCCC2)cc1)c1nc2ccc(Br)cc2s1 | 18.4 µM (active) | –
CC1=CC(C)(C)NC(=S)N1c1ccccc1 | 11.2 µM (active) | –
O=C(O)CC1=C(Nc2ccccc2)C(=O)N(c2ccccc2)C1c1ccc(Cl)cc1 (stereo not drawn) | inactive | –
OCCc1ccc(NCCc2ccco2)cc1 | inactive | –
COc1cc([N+](=O)[O-])ccc1NC(=O)COC(=O)CCOc1ccc(C)cc1 | 20.6 µM (active) | –
C[C@@H]1Cn2cnc(C(=O)Nc3ccc(CNC(=O)OC(C)(C)C)cc3)c2C(=O)N1 | inactive | –

Structure (SMILES) | Potency | activity, negative = less viability
CC1CCCC(C)N1C(=O)COC(=O)c1ccccc1C(=O)c1ccccc1 (stereo not drawn) | inactive | –
CCCCN1CC(C)(C)[C@H](CC(=O)Nc2ccc(Br)cc2)C1=O | inactive | –
O=c1cc(-c2ccccc2)[nH]c2cc(F)ccc12 | 2.59 µM (active) | –
CC(C)CCNC(=O)c1[nH]c(C(F)(F)F)nc1-c1ccccc1 | inactive | –
CCN(CC(=O)Nc1ccc(NC(C)=O)cc1)C(=O)C1CC(=O)N(c2ccc3c(c2)OCCO3)C1 (stereo not drawn) | inactive | –
O=C(NC(=S)NC1CCCCC1)c1ccc(Cl)cc1 | inactive | –
Cc1cccc(C)c1NC(=O)CN(C)C(=O)CCC(=O)c1ccccc1 | inactive | –
Nc1ncnc2c1ncn2[C@@H]1O[C@H](C(=O)N2CCSC2)[C@@H](O)[C@H]1O | inactive | –
CCc1nnc(NC(=O)c2cc(S(=O)(=O)N3CCCCC3)ccc2C)s1 | inactive | –
COc1ccc(CCNC(=O)c2c(C)nn(-c3ccccc3)c2Cl)cc1 | inactive | –
CCc1ccccc1NC(=O)CSc1nnc([C@@H](NC(=O)OC(C)(C)C)C(C)CC)o1 (stereo partly drawn) | inactive | –
CCOC(=O)[C@]12CCC=C1N(Cc1cccc3ccccc13)C(=O)[C@H](CC(=O)NCc1cccc(C(F)(F)F)c1)C2 | inactive | –
COc1ccc(S(=O)(=O)N2CCC(C(=O)NCCC(=O)NCCc3cccc(F)c3)CC2)cc1 | inactive | –
CCCCCc1c(Cc2ccccc2)ncn1CCc1ccccc1OC | 18.4 µM (active) | –
CC(=O)NC(c1cccc(F)c1)c1nc(-c2cccc(F)c2)cs1 (stereo not drawn) | inactive | –
COc1ccc(-c2sc3ccc(OC)cc3c2C#Cc2ccccn2)cc1 | inactive | –
C[C@@H]1CN([C@@H](C)CO)C(=O)c2cc(Br)cnc2O[C@@H]1CN(C)C(=O)C1CCCCC1 | inactive | –
COc1ccccc1CNC(=O)c1cc(-c2cc(F)ccc2OC)n[nH]1 | inactive | –
CCCCCc1c(-c2ccc(OC)c(OC)c2)ncn1CCc1ccccc1OC | 20.6 µM (active) | –
Cc1cc(N)n2nc(-c3ccc(C(C)(C)C)cc3)cc2n1 | 16.4 µM (active) | –
O=C(CCCOc1ccc(Cl)cc1Cl)NNC(=O)C1CCC1 | inactive | –
CC1(Cc2ccccc2C#N)C(=O)Nc2ccc(-c3ccc4[nH]ccc4c3)cc21 (stereo not drawn) | 7.31 µM (active) | –
CN(/N=C/c1ccccc1)C(=S)c1ccccc1 | inactive | –
